The binders below were run against AgAbp1 (assay: SPOT peptide array binding signal intensity (averaged, normalized) (arbitrary units (background-subtracted, floor 0; scale differs between SH3 domains)); higher = stronger binding of the SH3 domain to the peptide).
In short: (§1)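 E. coli BL21(DE3) was used to express GST-fused SH3 domains from four yeast species, which were then purified on glutathione Sepharose. These were incubated at 10 μg/ml in TBS-based blocking buffer overnight at 4°C on cellulose membranes carrying synthetic 15-mer peptides, in which cysteines were replaced by serines. Binding signal is the replicate average of normalized, background-subtracted spot intensity, in arbitrary units that differ between domains.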
In the case of ITHRLRISIPGITGR, the “SPOT peptide array binding signal intensity” value is reported as 4.5.

The binders below were run against AgBbc1 in the same assay as above.
In short: as §1
With ITHRLRISIPGITGR the “SPOT peptide array binding signal intensity” value was 199.

What follows are binders tested against AgBem1-D1 in the same assay as above.
In short: as §1
With ITHRLRISIPGITGR the “SPOT peptide array binding signal intensity” value was 314.

These binders were tested against AgBzz1-D1 in the same assay as above.
In short: as §1
ITHRLRISIPGITGR was tested, and the “SPOT peptide array binding signal intensity” value was 121.

Each binder was assayed against AgBzz1-D2 in the same assay as above.
In short: as §1
In the case of ITHRLRISIPGITGR, the “SPOT peptide array binding signal intensity” value is reported as 236.

What follows are binders tested against AgCyk3 in the same assay as above.
In short: as §1
For ITHRLRISIPGITGR, the “SPOT peptide array binding signal intensity” value was 10.

These binders were tested against AgFus1 in the same assay as above.
In short: as §1
In the case of ITHRLRISIPGITGR, the “SPOT peptide array binding signal intensity” value is reported as 1770.

These binders were tested against AgHof1 in the same assay as above.
In short: as §1
With ITHRLRISIPGITGR the “SPOT peptide array binding signal intensity” value was 112.

These binders were tested against AgHse1 in the same assay as above.
In short: as §1
ITHRLRISIPGITGR was tested, and the “SPOT peptide array binding signal intensity” value was 580.

Each binder was assayed against AgLsb1 in the same assay as above.
In short: as §1
With ITHRLRISIPGITGR the “SPOT peptide array binding signal intensity” value was 54.5.

Each binder was assayed against AgLsb4 in the same assay as above.
In short: as §1
ITHRLRISIPGITGR was tested, and the “SPOT peptide array binding signal intensity” value was 687.

The binders below were run against AgMyo5 in the same assay as above.
In short: as §1
With ITHRLRISIPGITGR the “SPOT peptide array binding signal intensity” value was no more than 0.

Each binder was assayed against AgNbp2 in the same assay as above.
In short: as §1
With ITHRLRISIPGITGR the “SPOT peptide array binding signal intensity” value was 101.

Each binder was assayed against AgRvs167 in the same assay as above.
In short: as §1
For ITHRLRISIPGITGR, the “SPOT peptide array binding signal intensity” value was 16.7.

What follows are binders tested against AgSho1 in the same assay as above.
In short: as §1
With ITHRLRISIPGITGR the “SPOT peptide array binding signal intensity” value was 329.

The binders below were run against AgSla1-D1-D2 in the same assay as above.
In short: as §1
With ITHRLRISIPGITGR the “SPOT peptide array binding signal intensity” value was 116.

These binders were tested against AgSla1-D3 in the same assay as above.
In short: as §1
ITHRLRISIPGITGR was tested, and the “SPOT peptide array binding signal intensity” value was 6.

The binders below were run against CaAbp1-D1 in the same assay as above.
In short: as §1
In the case of ITHRLRISIPGITGR, the “SPOT peptide array binding signal intensity” value is reported as 111.

Each binder was assayed against CaAbp1-D2 in the same assay as above.
In short: as §1
In the case of ITHRLRISIPGITGR, the “SPOT peptide array binding signal intensity” value is reported as 39.

These binders were tested against CaBbc1 in the same assay as above.
In short: as §1
In the case of ITHRLRISIPGITGR, the “SPOT peptide array binding signal intensity” value is reported as 306.

The binders below were run against CaBem1-D1 in the same assay as above.
In short: as §1
ITHRLRISIPGITGR was tested, and the “SPOT peptide array binding signal intensity” value was 84.

These binders were tested against CaBzz1-D1 in the same assay as above.
In short: as §1
In the case of ITHRLRISIPGITGR, the “SPOT peptide array binding signal intensity” value is reported as 362.

Each binder was assayed against CaBzz1-D2 in the same assay as above.
In short: as §1
ITHRLRISIPGITGR was tested, and the “SPOT peptide array binding signal intensity” value was 226.

What follows are binders tested against CaCyk3 in the same assay as above.
In short: as §1
In the case of ITHRLRISIPGITGR, the “SPOT peptide array binding signal intensity” value is reported as 37.5.

What follows are binders tested against CaFus1 in the same assay as above.
In short: as §1
ITHRLRISIPGITGR was tested, and the “SPOT peptide array binding signal intensity” value was 2510.

These binders were tested against CaHof1 in the same assay as above.
In short: as §1
ITHRLRISIPGITGR was tested, and the “SPOT peptide array binding signal intensity” value was 1.75.

The binders below were run against CaHse1 in the same assay as above.
In short: as §1
In the case of ITHRLRISIPGITGR, the “SPOT peptide array binding signal intensity” value is reported as 62.5.

These binders were tested against CaLsb1 in the same assay as above.
In short: as §1
ITHRLRISIPGITGR was tested, and the “SPOT peptide array binding signal intensity” value was 5.

What follows are binders tested against CaLsb4 in the same assay as above.
In short: as §1
In the case of ITHRLRISIPGITGR, the “SPOT peptide array binding signal intensity” value is reported as 141.

These binders were tested against CaMyo5 in the same assay as above.
In short: as §1
ITHRLRISIPGITGR was tested, and the “SPOT peptide array binding signal intensity” value was 20.8.

These binders were tested against CaNbp2 in the same assay as above.
In short: as §1
ITHRLRISIPGITGR was tested, and the “SPOT peptide array binding signal intensity” value was 454.

The binders below were run against CaRvs167 in the same assay as above.
In short: as §1
With ITHRLRISIPGITGR the “SPOT peptide array binding signal intensity” value was 636.

These binders were tested against CaRvs167-3 in the same assay as above.
In short: as §1
In the case of ITHRLRISIPGITGR, the “SPOT peptide array binding signal intensity” value is reported as 2400.

Each binder was assayed against CaSho1 in the same assay as above.
In short: as §1
In the case of ITHRLRISIPGITGR, the “SPOT peptide array binding signal intensity” value is reported as 855.

What follows are binders tested against CaSla1-D1-D2 in the same assay as above.
In short: as §1
In the case of ITHRLRISIPGITGR, the “SPOT peptide array binding signal intensity” value is reported as 28.

The binders below were run against CaSla1-D3 in the same assay as above.
In short: as §1
For ITHRLRISIPGITGR, the “SPOT peptide array binding signal intensity” value was 454.

The binders below were run against ScAbp1 in the same assay as above.
In short: as §1
For ITHRLRISIPGITGR, the “SPOT peptide array binding signal intensity” value was 23.

Each binder was assayed against ScBbc1 in the same assay as above.
In short: as §1
With ITHRLRISIPGITGR the “SPOT peptide array binding signal intensity” value was 16.8.

The binders below were run against ScBem1-D1 in the same assay as above.
In short: as §1
With ITHRLRISIPGITGR the “SPOT peptide array binding signal intensity” value was 44.5.

These binders were tested against ScBzz1-D1 in the same assay as above.
In short: as §1
For ITHRLRISIPGITGR, the “SPOT peptide array binding signal intensity” value was 100.

What follows are binders tested against ScBzz1-D2 in the same assay as above.
In short: as §1
With ITHRLRISIPGITGR the “SPOT peptide array binding signal intensity” value was 442.

Each binder was assayed against ScCyk3 in the same assay as above.
In short: as §1
With ITHRLRISIPGITGR the “SPOT peptide array binding signal intensity” value was 72.

The binders below were run against ScFus1 in the same assay as above.
In short: as §1
ITHRLRISIPGITGR was tested, and the “SPOT peptide array binding signal intensity” value was 2080.

The binders below were run against ScHof1 in the same assay as above.
In short: as §1
With ITHRLRISIPGITGR the “SPOT peptide array binding signal intensity” value was 2.

Each binder was assayed against ScHse1 in the same assay as above.
In short: as §1
With ITHRLRISIPGITGR the “SPOT peptide array binding signal intensity” value was 2140.

These binders were tested against ScLsb1 in the same assay as above.
In short: as §1
In the case of ITHRLRISIPGITGR, the “SPOT peptide array binding signal intensity” value is reported as 33.5.

The binders below were run against ScLsb2 in the same assay as above.
In short: as §1
For ITHRLRISIPGITGR, the “SPOT peptide array binding signal intensity” value was 22.

Each binder was assayed against ScLsb3 in the same assay as above.
In short: as §1
In the case of ITHRLRISIPGITGR, the “SPOT peptide array binding signal intensity” value is reported as 282.

Each binder was assayed against ScLsb4 in the same assay as above.
In short: as §1
In the case of ITHRLRISIPGITGR, the “SPOT peptide array binding signal intensity” value is reported as 20.

These binders were tested against ScMyo3 in the same assay as above.
In short: as §1
With ITHRLRISIPGITGR the “SPOT peptide array binding signal intensity” value was no more than 0.

The binders below were run against ScMyo5 in the same assay as above.
In short: as §1
For ITHRLRISIPGITGR, the “SPOT peptide array binding signal intensity” value was 1.5.

These binders were tested against ScNbp2 in the same assay as above.
In short: as §1
ITHRLRISIPGITGR was tested, and the “SPOT peptide array binding signal intensity” value was 397.

Each binder was assayed against ScPex13 in the same assay as above.
In short: as §1
ITHRLRISIPGITGR was tested, and the “SPOT peptide array binding signal intensity” value was 50.2.

These binders were tested against ScRvs167 in the same assay as above.
In short: as §1
In the case of ITHRLRISIPGITGR, the “SPOT peptide array binding signal intensity” value is reported as 163.

The binders below were run against ScSho1 in the same assay as above.
In short: as §1
For ITHRLRISIPGITGR, the “SPOT peptide array binding signal intensity” value was 2380.

What follows are binders tested against ScSla1-D1-D2 in the same assay as above.
In short: as §1
ITHRLRISIPGITGR was tested, and the “SPOT peptide array binding signal intensity” value was 267.

The binders below were run against ScSla1-D3 in the same assay as above.
In short: as §1
ITHRLRISIPGITGR was tested, and the “SPOT peptide array binding signal intensity” value was 69.

What follows are binders tested against SpAbp1-D1 in the same assay as above.
In short: as §1
With ITHRLRISIPGITGR the “SPOT peptide array binding signal intensity” value was 91.5.

These binders were tested against SpBbc1 in the same assay as above.
In short: as §1
For ITHRLRISIPGITGR, the “SPOT peptide array binding signal intensity” value was 57.2.

What follows are binders tested against SpBzz1-D1 in the same assay as above.
In short: as §1
In the case of ITHRLRISIPGITGR, the “SPOT peptide array binding signal intensity” value is reported as 486.

Each binder was assayed against SpBzz1-D2 in the same assay as above.
In short: as §1
In the case of ITHRLRISIPGITGR, the “SPOT peptide array binding signal intensity” value is reported as 1.

The binders below were run against SpCyk3 in the same assay as above.
In short: as §1
ITHRLRISIPGITGR was tested, and the “SPOT peptide array binding signal intensity” value was 30.

The binders below were run against SpHof1 in the same assay as above.
In short: as §1
With ITHRLRISIPGITGR the “SPOT peptide array binding signal intensity” value was 272.

Each binder was assayed against SpHof1-2 in the same assay as above.
In short: as §1
With ITHRLRISIPGITGR the “SPOT peptide array binding signal intensity” value was 31.

These binders were tested against SpHof1-3 in the same assay as above.
In short: as §1
With ITHRLRISIPGITGR the “SPOT peptide array binding signal intensity” value was 461.

These binders were tested against SpHse1 in the same assay as above.
In short: as §1
With ITHRLRISIPGITGR the “SPOT peptide array binding signal intensity” value was 625.

Each binder was assayed against SpLsb1 in the same assay as above.
In short: as §1
With ITHRLRISIPGITGR the “SPOT peptide array binding signal intensity” value was 10.8.

These binders were tested against SpLsb4 in the same assay as above.
In short: as §1
In the case of ITHRLRISIPGITGR, the “SPOT peptide array binding signal intensity” value is reported as 108.

The binders below were run against SpMyo1 in the same assay as above.
In short: as §1
In the case of ITHRLRISIPGITGR, the “SPOT peptide array binding signal intensity” value is reported as 3.

The binders below were run against SpNbp2 in the same assay as above.
In short: as §1
With ITHRLRISIPGITGR the “SPOT peptide array binding signal intensity” value was 802.

What follows are binders tested against SpPex13 in the same assay as above.
In short: as §1
ITHRLRISIPGITGR was tested, and the “SPOT peptide array binding signal intensity” value was 124.

Each binder was assayed against SpRvs167 in the same assay as above.
In short: as §1
In the case of ITHRLRISIPGITGR, the “SPOT peptide array binding signal intensity” value is reported as 115.

What follows are binders tested against SpSla1-D1-D2 in the same assay as above.
In short: as §1
In the case of ITHRLRISIPGITGR, the “SPOT peptide array binding signal intensity” value is reported as 1.

These binders were tested against SpSla1-D3 in the same assay as above.
In short: as §1
For ITHRLRISIPGITGR, the “SPOT peptide array binding signal intensity” value was 6.5.

— the supplement of paper PMC4466140
